The record followed here is PubChem BioAssay (NCI).

Among the test systems are NCI-H23 lung; NCI-H226 lung; NCI-H322M lung; HOP-62 NSCLC; NCI-H460 lung; HOP-92 NSCLC; NCI-H522 lung; A549/ATCC NSCLC; 786-0 renal; COLO 205 colon; DU-145 prostate; K-562 leukemia; MALME-3M melanoma; MDA-MB-231 breast; RXF 393 renal; SF-268 CNS; SF-295 CNS; SF-539 CNS; UACC-257 melanoma; M14 melanoma.
Assay in all cases: NCI-60 one-dose screen, 48 h (100 = growth as untreated, 0 = no growth, -100 = all killed)
Holding throughout (conditions): 10 µM unless noted

The panel holds about 83,000 compounds, 20% with a hit somewhere; the sample as a whole holds those more often.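 Plates (96-well) were seeded with cells, treated with compound at one concentration, and incubated for 48 hours before percent growth was determined.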 A number with no mark means an inactive call. Activity calls are given as the source filed them. Rule for the calls: active = growth percent below 10; inactive = the rest.

On to `C=C1C(=O)O[C@H]2[C@H]1CC/C(COC(=O)/C=C/c1c[nH]c3ccccc13)=C\CC[C@@]1(C)O[C@@H]21`, for which the growth with NCI-H23 lung was -53% (active); in the assay on NCI-H226 lung, -71.4% (active); with NCI-H322M lung, -48.2% (active); in the assay on HOP-62 NSCLC, -73.5% (active); with NCI-H460 lung it was -70.8% (active); with HOP-92 NSCLC it was -91.4% (active). In addition, the growth in the assay on NCI-H522 lung was -63.1% (active); with A549/ATCC NSCLC, -78.7% (active); in the assay with 786-0 renal, -90.4% (active); in the assay with COLO 205 colon it was -68.8% (active); with DU-145 prostate it was -73.5% (active); in the assay on K-562 leukemia, -3.41% (active). Moreover, the growth in the assay with MALME-3M melanoma is -83.5% (active); in the assay on MDA-MB-231 breast, -78.4% (active); in the assay on RXF 393 renal, -94.3% (active); in the assay on SF-268 CNS, -72.8% (active); with SF-295 CNS, 21.8%; in the assay with SF-539 CNS it was -95.5% (active). In addition, the values for the growth in the assay with UACC-257 melanoma and with M14 melanoma were -90.4% (active) and -76.9% (active), respectively.
`COc1ccc(CNCCN2C(=O)c3ccc4c5c(ccc(c35)C2=O)C(=O)N(CCNCc2ccc(OC)cc2)C4=O)cc1`: the growth in the assay on NCI-H23 lung is -52.5% (active); in the assay with NCI-H226 lung, -63.7% (active); with NCI-H322M lung it was -74.2% (active); in the assay on HOP-62 NSCLC, -33.8% (active); in the assay with NCI-H460 lung, -78.8% (active); in the assay on HOP-92 NSCLC it was -46.8% (active). The growth in the assay with NCI-H522 lung was -80.9% (active); in the assay with A549/ATCC NSCLC it was -84.1% (active); with 786-0 renal, -76.5% (active); with COLO 205 colon, -40.9% (active); in the assay with DU-145 prostate it was -90.6% (active); in the assay with K-562 leukemia, -37.8% (active). For the same molecule, the growth in the assay with MALME-3M melanoma was -76.3% (active); with MDA-MB-231 breast it was -16.7% (active); with RXF 393 renal it was -93% (active); in the assay with SF-268 CNS, -71.2% (active); with SF-295 CNS it was -62.2% (active); with SF-539 CNS, -77.3% (active). The growth with UACC-257 melanoma is -91% (active); in the assay with M14 melanoma it was -72.8% (active).
For the molecule `Clc1ccc(C2CC(c3cccc(Nc4ccncc4)c3)=NN2c2ccccc2)cc1` (centres undefined), the growth in the assay on NCI-H23 lung is 84.3%; in the assay on NCI-H226 lung, 93.1%; with NCI-H322M lung it was 69.7%; in the assay on HOP-62 NSCLC, 0.979% (active); with NCI-H460 lung it was -70.5% (active); in the assay on HOP-92 NSCLC, 55.8%. Further, the growth with NCI-H522 lung is -39.1% (active); in the assay with A549/ATCC NSCLC it was 27.3%; in the assay with 786-0 renal, -94.3% (active); in the assay with COLO 205 colon, -63.6% (active); in the assay on DU-145 prostate, 56.7%; in the assay on K-562 leukemia, 0.432% (active). Further, the growth with MALME-3M melanoma was -72% (active); in the assay on MDA-MB-231 breast it was 75.2%; with SF-268 CNS it was 82.1%; in the assay on SF-295 CNS, 70%; with SF-539 CNS, 71.5%; with UACC-257 melanoma, 34.5%. The growth in the assay on M14 melanoma was -80.6% (active).
As to `C(=C\c1n(Cc2ccc3ccccc3c2)c(-c2ccccc2)c(-c2ccccc2)[n+]1Cc1ccc2ccccc2c1)/c1ccccc1`, the growth was -80.2% (active) with NCI-H23 lung; -74.9% (active) with NCI-H226 lung; -5.86% (active) with NCI-H322M lung; -84.5% (active) in the assay with HOP-62 NSCLC; -84.1% (active) in the assay with NCI-H460 lung; -81.8% (active) with HOP-92 NSCLC. For the same molecule, the growth in the assay with NCI-H522 lung is -62.3% (active); in the assay on A549/ATCC NSCLC, -62.4% (active); with 786-0 renal, -78.2% (active); with COLO 205 colon, -70.5% (active); in the assay with DU-145 prostate, -97% (active); in the assay with K-562 leukemia, -22.3% (active). For the same molecule, the growth with MALME-3M melanoma is -86.9% (active); with MDA-MB-231 breast it was -95% (active); in the assay with RXF 393 renal it was -93.5% (active); in the assay on SF-268 CNS, -68.5% (active); in the assay with SF-295 CNS it was -95.9% (active); with SF-539 CNS, -91.9% (active). Besides, the growth is -69.2% (active) in the assay on UACC-257 melanoma and -72.2% (active) with M14 melanoma.
For the molecule `Cc1ccc(O)c(C(=O)O)c1`, the growth was 100% with NCI-H23 lung; 105% with NCI-H226 lung; 115% in the assay on NCI-H322M lung; 99.8% in the assay on HOP-62 NSCLC; 103% in the assay with NCI-H460 lung; 101% in the assay on HOP-92 NSCLC. Moreover, the growth in the assay on NCI-H522 lung was 99%; in the assay with A549/ATCC NSCLC it was 103%; in the assay on 786-0 renal, 104%; in the assay on COLO 205 colon it was 120%; in the assay with DU-145 prostate it was 114%; in the assay on K-562 leukemia it was 98.2%. The growth in the assay with MALME-3M melanoma is 128%; in the assay on MDA-MB-231 breast, 114%; with RXF 393 renal, 121%; in the assay on SF-268 CNS, 104%; in the assay on SF-295 CNS, 114%; with SF-539 CNS it was 116%. The values for the growth with UACC-257 melanoma and in the assay on M14 melanoma were 108% and 116%, respectively.
`CC1NC(=S)NC(=O)/C1=C/c1cc(=O)oc2c1ccc1ccccc12` (centres undefined): the growth was 93.8% with NCI-H23 lung; 86.1% with NCI-H226 lung; 101% with NCI-H322M lung; 82.1% in the assay on HOP-62 NSCLC; 102% in the assay on NCI-H460 lung; 75.9% in the assay with HOP-92 NSCLC. Also, the growth in the assay with NCI-H522 lung was 73.8%; with A549/ATCC NSCLC it was 81.3%; with 786-0 renal, 107%; in the assay on COLO 205 colon, 104%; in the assay on DU-145 prostate, 108%; in the assay with K-562 leukemia it was 94.6%. Moreover, the growth in the assay on MALME-3M melanoma is 90.9%; with MDA-MB-231 breast it was 95.1%; in the assay with RXF 393 renal, 101%; in the assay with SF-268 CNS, 97%; in the assay with SF-295 CNS, 100%; in the assay with SF-539 CNS, 96.8%. Further, the results for the growth with UACC-257 melanoma and in the assay on M14 melanoma were 80.5% and 94.9%, respectively.
As to `O=S(=O)(NCCCNc1nccc(-c2c(-c3cccc(O)c3)nc3occn23)n1)c1ccc(Br)cc1`, the growth with NCI-H23 lung was 101%; in the assay with NCI-H226 lung, 103%; in the assay on NCI-H322M lung, 113%; in the assay on HOP-62 NSCLC it was 124%; with NCI-H460 lung, 97.1%; in the assay with HOP-92 NSCLC, 108%. Moreover, the growth in the assay on NCI-H522 lung is 94.3%; in the assay on A549/ATCC NSCLC, 98.2%; in the assay with 786-0 renal, 106%; with COLO 205 colon, 31.9%; with DU-145 prostate it was 97%; with K-562 leukemia, 67.3%. The growth with MALME-3M melanoma is 11.5%; in the assay on MDA-MB-231 breast, 64.3%; in the assay on RXF 393 renal it was 82.6%; in the assay with SF-268 CNS, 97.1%; in the assay with SF-295 CNS, 111%; with SF-539 CNS it was 110%. In addition, the growth was 18.4% in the assay with UACC-257 melanoma and 29% in the assay on M14 melanoma.
Regarding `Nc1cc(N)c2cccnc2c1O`, the growth in the assay on NCI-H23 lung was 35.5%; in the assay with NCI-H226 lung it was 89.8%; in the assay on NCI-H322M lung, 78%; in the assay with HOP-62 NSCLC it was 69.5%; in the assay with NCI-H460 lung, 15.2%; in the assay on HOP-92 NSCLC, 72.3%. Moreover, the growth in the assay with NCI-H522 lung is 67.2%; in the assay on A549/ATCC NSCLC, 63%; in the assay with 786-0 renal, 89.8%; in the assay with COLO 205 colon, 102%; in the assay on DU-145 prostate, 72.7%; in the assay with K-562 leukemia it was 37.5%. Besides, the growth is 85% in the assay on MALME-3M melanoma; 78.6% in the assay on MDA-MB-231 breast; 74.9% with RXF 393 renal; 83.4% in the assay with SF-268 CNS; 63.2% in the assay on SF-295 CNS; 66.1% with SF-539 CNS. Also, the growth in the assay on UACC-257 melanoma is 76.1%; in the assay on M14 melanoma, 76.5%.
